{"source": "the supplement of paper PMC8728848", "binders": {"B1": {"name": "truncCC1G-10077 (Coprinopsis cinerea) (protein)", "chain": "MHHHHHHHHPLPSPGPGWVLIQNGGTGKFLCSTPSGDIGTADGPETVYDYSVQWRFIQREYTGVYHVVNRATGAYLRQIGTSMPSIGLAEENDDELKDWWMLETYDNSEIGLASIISRWTGNVLDHYGGVSVQALDNNTENSYRSWAIIPARDWLTSFSLVNGQGGLCLAAQYAREETRLSTTANVNDFHAQWVFRKPSGSSGYTIQNKYNNHYVGGTSARWELVVCCNKYFGIRNTSTQKYLAIEDGQVTFQDQDMTDRKQCWELCSGRATDTSGNDYDLIYMDDDLLEVMIPWVGDKQGDLKHYIEKRATKKPPKDKGGWQLPAAGLIKKPKFNDIRQLLQELIEQWEWDVVNEEREQIQTLVSIDEAEARRLLGRRPHPDIVAAYQRSRSSTLFRIDRQGYFNIAGDRYVNIQGQYGDDSYFHIALPVGVRFGREQIRRFLRDSLDRSTSVTITPTTCKPPSGGPDYNRDPDSDGDNSWIKWTIAVVGTSAIKHSEL"}}, "experiment_in_all_cases": "glycan array binding signal (z-score within array); higher = stronger binding", "details_in_all_cases": "glycan notation: IUPAC condensed, linker removed", "key": {"[1]": {"molecular_target": "Fuc(a1-2)Gal(b1-3)GlcNAc(b1-2)Man(a1-3)[Fuc(a1-2)Gal(b1-3)GlcNAc(b1-2)Man(a1-6)]Man(b1-4)GlcNAc(b1-4)GlcNAc", "outline": "(§1)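 From the Consortium for Functional Glycomics database, 3228 arrays were curated, keeping only those whose protein sequence was available. Binding is given as a within-array Z-score averaged across arrays sharing a protein sequence and across linkers. Negative Z-scores can be read as non-binding.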"}, "[2]": {"molecular_target": "Fuc(a1-2)Gal(b1-4)Glc", "outline": "as §1"}, "[3]": {"molecular_target": "Fuc(a1-2)Gal(b1-4)GlcNAc(b1-3)[Fuc(a1-2)Gal(b1-4)GlcNAc(b1-6)]GalNAc", "outline": "as §1"}, "[4]": {"molecular_target": "Fuc(a1-2)Gal6S(b1-3)GlcNAc6S", "outline": "as §1"}, "[5]": {"molecular_target": "Fuc(a1-2)[Gal(a1-3)]Gal(b1-4)[Fuc(a1-3)]GlcNAc", "outline": "as §1"}, "[6]": {"molecular_target": "Fuc(a1-2)[GalNAc(a1-3)]Gal(b1-3)GlcNAc(b1-3)GalNAc", "outline": "as §1"}, "[7]": {"molecular_target": "Fuc(a1-2)[GalNAc(a1-3)]Gal(b1-4)Glc", "outline": "as §1"}, "[8]": {"molecular_target": "Fuc(a1-2)[GalNAc(a1-4)]Gal(b1-4)GlcNAc", "outline": "as §1"}, "[9]": {"molecular_target": "Fuc(a1-3)[Gal(b1-4)]GlcNAc(b1-6)GalNAc", "outline": "as §1"}, "[10]": {"molecular_target": "Gal(b1-4)GlcNAc(b1-2)Man(a1-3)[Gal(b1-4)GlcNAc(b1-2)Man(a1-6)]Man(b1-4)GlcNAc(b1-4)[Fuc(a1-6)]GlcNAc", "outline": "as §1"}, "[11]": {"molecular_target": "Gal(b1-4)GlcNAc(b1-2)Man(a1-3)[GlcNAc(b1-4)][Gal(b1-4)GlcNAc(b1-2)Man(a1-6)]Man(b1-4)GlcNAc(b1-4)GlcNAc", "outline": "as §1"}, "[12]": {"molecular_target": "Gal(b1-4)GlcNAc(b1-2)[Gal(b1-4)GlcNAc(b1-6)]Man(a1-6)[GlcNAc(b1-4)][Gal(b1-4)GlcNAc(b1-2)Man(a1-3)]Man(b1-4)GlcNAc(b1-4)GlcNAc", "outline": "as §1"}, "[13]": {"molecular_target": "Gal(b1-4)GlcNAc(b1-3)Gal(b1-4)GlcNAc(b1-2)[Gal(b1-4)GlcNAc(b1-3)Gal(b1-4)GlcNAc(b1-6)]Man(a1-6)[Gal(b1-4)GlcNAc(b1-3)Gal(b1-4)GlcNAc(b1-2)Man(a1-3)]Man(b1-4)GlcNAc(b1-4)GlcNAc", "outline": "as §1"}, "[14]": {"molecular_target": "Gal(b1-4)GlcNAc(b1-3)Gal(b1-4)GlcNAc(b1-3)Gal(b1-4)GlcNAc", "outline": "as §1"}, "[15]": {"molecular_target": "Gal(b1-4)GlcNAc(b1-3)Gal(b1-4)GlcNAc(b1-3)Gal(b1-4)GlcNAc(b1-3)Gal(b1-4)GlcNAc(b1-2)Man(a1-3)[Gal(b1-4)GlcNAc(b1-3)Gal(b1-4)GlcNAc(b1-3)Gal(b1-4)GlcNAc(b1-3)Gal(b1-4)GlcNAc(b1-2)Man(a1-6)]Man(b1-4)GlcNAc(b1-4)[Fuc(a1-6)]GlcNAc", "outline": "as §1"}, "[16]": {"molecular_target": "Gal(b1-4)GlcNAc(b1-3)[Gal(b1-4)GlcNAc(b1-6)]Gal(b1-4)GlcNAc", "outline": "as §1"}, "[17]": {"molecular_target": "Gal(b1-4)GlcNAc(b1-3)[GlcNAc(b1-6)]Gal(b1-4)GlcNAc", "outline": "as §1"}, "[18]": {"molecular_target": "GalNAc(b1-3)Gal(a1-4)Gal(b1-4)GlcNAc", "outline": "as §1"}, "[19]": {"molecular_target": "GlcA(b1-6)Gal", "outline": "as §1"}, "[20]": {"molecular_target": "GlcNAc(b1-3)Gal(b1-3)GalNAc", "outline": "as §1"}, "[21]": {"molecular_target": "GlcNAc(b1-3)Gal(b1-4)GlcNAc(b1-3)Gal(b1-4)GlcNAc(b1-2)Man(a1-3)[GlcNAc(b1-3)Gal(b1-4)GlcNAc(b1-3)Gal(b1-4)GlcNAc(b1-2)Man(a1-6)]Man(b1-4)GlcNAc(b1-4)GlcNAc", "outline": "as §1"}, "[22]": {"molecular_target": "GlcNAc(b1-3)Gal(b1-4)GlcNAc(b1-3)Gal(b1-4)GlcNAc(b1-3)Gal(b1-4)GlcNAc(b1-2)[GlcNAc(b1-3)Gal(b1-4)GlcNAc(b1-3)Gal(b1-4)GlcNAc(b1-3)Gal(b1-4)GlcNAc(b1-6)]Man(a1-6)[GlcNAc(b1-3)Gal(b1-4)GlcNAc(b1-3)Gal(b1-4)GlcNAc(b1-3)Gal(b1-4)GlcNAc(b1-2)Man(a1-3)]Man(b1-4)GlcNAc(b1-4)[Fuc(a1-6)]GlcNAc", "outline": "as §1"}, "[23]": {"molecular_target": "GlcNAc(b1-4)GlcNAc(b1-4)GlcNAc(b1-4)GlcNAc(b1-4)GlcNAc(b1-4)GlcNAc", "outline": "as §1"}, "[24]": {"molecular_target": "Man(a1-3)[Man(a1-6)]Man(a1-6)[Man(a1-3)]Man", "outline": "as §1"}, "[25]": {"molecular_target": "Neu5Ac(a2-3)Gal(b1-4)GlcNAc(b1-2)Man", "outline": "as §1"}, "[26]": {"molecular_target": "Neu5Ac(a2-3)Gal(b1-4)GlcNAc(b1-3)Gal(b1-3)GlcNAc", "outline": "as §1"}, "[27]": {"molecular_target": "Neu5Ac(a2-3)Gal(b1-4)GlcNAc(b1-3)Gal(b1-4)GlcNAc(b1-3)Gal(b1-4)GlcNAc", "outline": "as §1"}, "[28]": {"molecular_target": "Neu5Ac(a2-3)Gal(b1-4)GlcNAc(b1-3)Gal(b1-4)GlcNAc(b1-3)GalNAc", "outline": "as §1"}, "[29]": {"molecular_target": "Neu5Ac(a2-3)Gal(b1-4)[Fuc(a1-3)]GlcNAc(b1-6)[Neu5Ac(a2-3)Gal(b1-3)]GalNAc", "outline": "as §1"}, "[30]": {"molecular_target": "Neu5Ac(a2-6)Gal(b1-4)GlcNAc(b1-3)Gal(b1-4)GlcNAc(b1-6)[Gal(b1-3)]GalNAc", "outline": "as §1"}, "[31]": {"molecular_target": "Neu5Ac(a2-6)Gal(b1-4)GlcNAc(b1-6)GalNAc", "outline": "as §1"}, "[32]": {"molecular_target": "Neu5Ac(a2-8)Neu5Ac(a2-8)Neu5Ac(a2-3)Gal(b1-4)Glc", "outline": "as §1"}, "[33]": {"molecular_target": "Neu5Ac(b2-6)Gal(b1-4)GlcNAc", "outline": "as §1"}, "[34]": {"molecular_target": "Neu5Ac9Ac(a2-3)Gal(b1-3)GlcNAc", "outline": "as §1"}, "[35]": {"molecular_target": "Neu5Gc(a2-3)Gal(b1-4)[Fuc(a1-3)]GlcNAc", "outline": "as §1"}, "[36]": {"molecular_target": "Neu5Gc(a2-6)GalNAc", "outline": "as §1"}}, "note": "The full list was thinned out, with the strongest signals kept by preference.", "data": [{"binder": "B1", "values": [{"measurement": "glycan array binding signal (z-score)", "setting": "[1]", "result": 3.72}, {"measurement": "glycan array binding signal (z-score)", "setting": "[2]", "result": -0.216}, {"measurement": "glycan array binding signal (z-score)", "setting": "[3]", "result": 2.81}, {"measurement": "glycan array binding signal (z-score)", "setting": "[4]", "result": 0.519}, {"measurement": "glycan array binding signal (z-score)", "setting": "[5]", "result": 1.66}, {"measurement": "glycan array binding signal (z-score)", "setting": "[6]", "result": 3.65}, {"measurement": "glycan array binding signal (z-score)", "setting": "[7]", "result": -0.829}, {"measurement": "glycan array binding signal (z-score)", "setting": "[8]", "result": -0.664}, {"measurement": "glycan array binding signal (z-score)", "setting": "[9]", "result": 3.46}, {"measurement": "glycan array binding signal (z-score)", "setting": "[10]", "result": 3.13}, {"measurement": "glycan array binding signal (z-score)", "setting": "[11]", "result": 0.359}, {"measurement": "glycan array binding signal (z-score)", "setting": "[12]", "result": -0.119}, {"measurement": "glycan array binding signal (z-score)", "setting": "[13]", "result": 3.74}, {"measurement": "glycan array binding signal (z-score)", "setting": "[14]", "result": -0.532}, {"measurement": "glycan array binding signal (z-score)", "setting": "[15]", "result": 0.374}, {"measurement": "glycan array binding signal (z-score)", "setting": "[16]", "result": -0.821}, {"measurement": "glycan array binding signal (z-score)", "setting": "[17]", "result": -1.04}, {"measurement": "glycan array binding signal (z-score)", "setting": "[18]", "result": -0.242}, {"measurement": "glycan array binding signal (z-score)", "setting": "[19]", "result": 4.61}, {"measurement": "glycan array binding signal (z-score)", "setting": "[20]", "result": -0.15}, {"measurement": "glycan array binding signal (z-score)", "setting": "[21]", "result": 1.17}, {"measurement": "glycan array binding signal (z-score)", "setting": "[22]", "result": 0.218}, {"measurement": "glycan array binding signal (z-score)", "setting": "[23]", "result": -0.144}, {"measurement": "glycan array binding signal (z-score)", "setting": "[24]", "result": 0.384}, {"measurement": "glycan array binding signal (z-score)", "setting": "[25]", "result": 2.91}, {"measurement": "glycan array binding signal (z-score)", "setting": "[26]", "result": -0.855}, {"measurement": "glycan array binding signal (z-score)", "setting": "[27]", "result": -1.07}, {"measurement": "glycan array binding signal (z-score)", "setting": "[28]", "result": 0.244}, {"measurement": "glycan array binding signal (z-score)", "setting": "[29]", "result": 3.72}, {"measurement": "glycan array binding signal (z-score)", "setting": "[30]", "result": 0.521}, {"measurement": "glycan array binding signal (z-score)", "setting": "[31]", "result": 3.21}, {"measurement": "glycan array binding signal (z-score)", "setting": "[32]", "result": 0.249}, {"measurement": "glycan array binding signal (z-score)", "setting": "[33]", "result": -1.25}, {"measurement": "glycan array binding signal (z-score)", "setting": "[34]", "result": -1.02}, {"measurement": "glycan array binding signal (z-score)", "setting": "[35]", "result": 3.02}, {"measurement": "glycan array binding signal (z-score)", "setting": "[36]", "result": -0.873}]}]}
